# Experimental data taken from the supplement of paper PMC8728848.
# About 410 targets per protein were measured; listed, in parts, are those with the strongest signals and a random draw of the rest.
# B1: Gal 8 (Homo sapiens), O00214 (protein)
# chain: MMLSLNNLQNIIYNPVIPFVGTIPDQLDPGTLIVIRGHVPSDADRFQVDLQNGSSMKPRADVAFHFNPRFKRAGCIVCNTLINEKWGREEITYDTPFKREKSFEIVIMVKDKFQVAVNGKHTLLYGHRIGPEKIDTLGIYGKVNIHSIGFSFSSDLQSTQASSLELTEISRENVPKSGTPQLPSNRGGDISKIAPRTVYTKSKDSTVNHTLTCTKIPPMNYVSKRLPFAARLNTPMGPGRTVVVKGEVNANAKSFNVDLLAGKSKDIALHLNPRLNIKAFVRNSFLQESWGEEERNITSFPFSPGMYFEMIIYCDVREFKVAVNGVHSLEYKHRFKELSSIDTLEINGDIHLLEVRSW
# Assays:
# Assay in all cases: glycan array binding signal (z-score within array); higher = stronger binding
# Conditions in all cases: glycan notation: IUPAC condensed, linker removed
# [1] = target: Fuc(a1-2)Gal(b1-3)GalNAc(b1-3)Gal(a1-4)Gal(b1-4)Glc
# Outline: (§1)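 Glycan array data were curated from 3228 arrays in the Consortium for Functional Glycomics database and kept only where the protein sequence was available. Glycan names were converted to IUPAC-condensed notation, and columns mapping to the same glycan were averaged. The binding signal is a within-array Z-score, averaged across arrays of the same protein sequence at different concentrations or buffers and across linkers. Negative Z-scores can be read as non-binding.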
# Fuc(a1-2)Gal(b1-4)Glc6S = target: Fuc(a1-2)Gal(b1-4)Glc6S
# Outline: as §1
# [2] = target: Fuc(a1-2)Gal(b1-4)[Fuc(a1-3)]GlcNAc(b1-3)Gal(b1-4)[Fuc(a1-3)]GlcNAc(b1-3)Gal(b1-4)[Fuc(a1-3)]GlcNAc
# Outline: as §1
# Fuc(a1-2)Gal6S(b1-4)Glc = target: Fuc(a1-2)Gal6S(b1-4)Glc
# Outline: as §1
# [3] = target: Fuc(a1-2)[Gal(a1-3)]Gal(b1-3)GlcNAc
# Outline: as §1
# [4] = target: Fuc(a1-2)[Gal(a1-3)]Gal(b1-4)Glc
# Outline: as §1
# [5] = target: Fuc(a1-2)[Gal(a1-3)]Gal(b1-4)GlcNAc
# Outline: as §1
# [6] = target: Fuc(a1-2)[GalNAc(a1-3)]Gal(b1-4)Glc
# Outline: as §1
# [7] = target: Fuc(a1-2)[GalNAc(b1-3)]Gal
# Outline: as §1
# [8] = target: Fuc(a1-3)[Gal(b1-4)]GlcNAc6S
# Outline: as §1
# Gal(a1-3)Gal(b1-4)GlcNAc = target: Gal(a1-3)Gal(b1-4)GlcNAc
# Outline: as §1
# Gal(b1-2)Gal = target: Gal(b1-2)Gal
# Outline: as §1
# [9] = target: Gal(b1-3)GalNAc(b1-4)Gal(b1-4)Glc
# Outline: as §1
# [10] = target: Gal(b1-3)[Fuc(a1-4)]GlcNAc
# Outline: as §1
# [11] = target: Gal(b1-3)[Fuc(a1-4)]GlcNAc(b1-3)Gal(b1-4)GlcNAc
# Outline: as §1
# [12] = target: Gal(b1-4)GlcNAc(b1-3)Gal(b1-4)Glc
# Outline: as §1
# [13] = target: Gal3S(b1-3)[Fuc(a1-4)]GlcNAc
# Outline: as §1
# Gal3S(b1-4)Glc = target: Gal3S(b1-4)Glc
# Outline: as §1
# Gal4S(b1-4)GlcNAc = target: Gal4S(b1-4)GlcNAc
# Outline: as §1
# [14] = target: GalNAc(b1-3)Gal(a1-4)Gal(b1-4)GlcNAc
# Outline: as §1
# GlcA(b1-3)Gal = target: GlcA(b1-3)Gal
# Outline: as §1
# GlcNAc(b1-3)Gal = target: GlcNAc(b1-3)Gal
# Outline: as §1
# [15] = target: GlcNAc(b1-4)Gal(b1-4)GlcNAc
# Outline: as §1
# GlcNAc(b1-4)GlcNAc = target: GlcNAc(b1-4)GlcNAc
# Outline: as §1
# [16] = target: Neu5Ac(a2-3)Gal(b1-3)GlcNAc(b1-3)Gal(b1-3)GlcNAc
# Outline: as §1
# [17] = target: Neu5Ac(a2-3)Gal(b1-4)GlcNAc(b1-6)[Gal(b1-3)]GalNAc
# Outline: as §1
# [18] = target: Neu5Ac(a2-6)Gal(b1-4)GlcNAc(b1-2)Man(a1-3)[GlcNAc(b1-2)Man(a1-6)]Man(b1-4)GlcNAc(b1-4)GlcNAc
# Outline: as §1
# [19] = target: Neu5Ac(a2-6)Gal(b1-4)GlcNAc(b1-2)Man(a1-6)[GlcNAc(b1-2)Man(a1-3)]Man(b1-4)GlcNAc(b1-4)GlcNAc
# Outline: as §1
# [20] = target: Neu5Ac(a2-6)Gal(b1-4)GlcNAc(b1-3)Gal(b1-4)[Fuc(a1-3)]GlcNAc(b1-3)Gal(b1-4)[Fuc(a1-3)]GlcNAc
# Outline: as §1
# [21] = target: Neu5Gc(b2-6)Gal(b1-4)GlcNAc
# Outline: as §1
binder,measurement,setting,value
B1,glycan array binding signal (z-score),[1],-0.141
same,glycan array binding signal (z-score),Fuc(a1-2)Gal(b1-4)Glc6S,0.286
same,glycan array binding signal (z-score),[2],-0.386
same,glycan array binding signal (z-score),Fuc(a1-2)Gal6S(b1-4)Glc,-0.427
same,glycan array binding signal (z-score),[3],3.58
same,glycan array binding signal (z-score),[4],5.02
same,glycan array binding signal (z-score),[5],4.8
same,glycan array binding signal (z-score),[6],4.22
same,glycan array binding signal (z-score),[7],0.118
same,glycan array binding signal (z-score),[8],-0.432
same,glycan array binding signal (z-score),Gal(a1-3)Gal(b1-4)GlcNAc,0.236
same,glycan array binding signal (z-score),Gal(b1-2)Gal,-0.401
same,glycan array binding signal (z-score),[9],0.32
same,glycan array binding signal (z-score),[10],-0.413
same,glycan array binding signal (z-score),[11],0.294
same,glycan array binding signal (z-score),[12],2.43
same,glycan array binding signal (z-score),[13],-0.42
same,glycan array binding signal (z-score),Gal3S(b1-4)Glc,0.286
same,glycan array binding signal (z-score),Gal4S(b1-4)GlcNAc,-0.395
same,glycan array binding signal (z-score),[14],0.145
same,glycan array binding signal (z-score),GlcA(b1-3)Gal,-0.451
same,glycan array binding signal (z-score),GlcNAc(b1-3)Gal,-0.434
same,glycan array binding signal (z-score),[15],-0.425
same,glycan array binding signal (z-score),GlcNAc(b1-4)GlcNAc,-0.449
same,glycan array binding signal (z-score),[16],0.949
same,glycan array binding signal (z-score),[17],0.196
same,glycan array binding signal (z-score),[18],-0.45
same,glycan array binding signal (z-score),[19],-0.442
same,glycan array binding signal (z-score),[20],-0.365
same,glycan array binding signal (z-score),[21],-0.452
